The text below walks through data of PubChem BioAssay (NCATS).

A number with no mark means an inactive call. Records with an inconclusive call do not appear. Active and inactive are the calls of the source. Unless noted, calls come from the whole dose curve; as a rule, active = well fitted curve in the direction sought with a large enough effect; inconclusive = small, poorly fitted or top-dose-only effect, or another doubt; inactive = no such curve, though single readings can be large; an effect the other way counts as inactive or inconclusive.

Assay [1] concerns the target Tumor susceptibility gene 101 protein (Homo sapiens) (UniProt Q99816). The experiment in a line: qHTS Assay for Iinhibitors of HIV-1 Budding by Blocking the Interaction of PTAP/TSG101: Hit Validation (AID 651600). Note: potency is the fitted concentration of half-maximal effect; nearly all actives have a fitted effect of over 70% in size. An outline of the steps:
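FITC-PTAP peptide (50 nM final) binding to Tsg101 binding domain (10 uM final) was measured by polarization after 20 min at r.t. with compounds, in 10 mM HEPES pH 7.5 buffer with 0.15 M NaCl and 0.01% Tween 20.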
For orientation: Quantitative high-throughput screening tests each substance at several concentrations.

The target of assay [2] is Rap guanine nucleotide exchange factor 3 (Homo sapiens) (UniProt O95398). The experiment in a line: Confirmatory qHTS for antagonist of cAMP-regulated guanine nucleotide exchange factor 3 (EPAC1) (AID 1645880).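 For activity, negative = inhibition: plate controls were DMSO only for no effect and full effect of the ATA control for full effect.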 Note: nearly all actives have a fitted effect of over 55% in size. Note: potency is the fitted concentration of half-maximal effect. To be noted: EPAC1 Rap1B-BODIPY-GDP exchange, fluorescence; activity, negative = inhibition: at 115 µM (top of the series). An outline of the steps:
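Released BODIPY-GDP fluoresces less than Rap1-bound BODIPY-GDP; the signal is followed at 480/540 nm at 5-min intervals over 30 min, after 5 min at room temperature. Reactions contain 100 nM EPAC1, 250 nM RAP1B-BODIPY-GDP and 50 uM GDP; results are normalized to ATA and DMSO.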

Assay [3] has as its target Rap guanine nucleotide exchange factor 4 (Homo sapiens) (UniProt Q8WZA2). The experiment in a line: Confirmatory qHTS for agonist of cAMP-regulated guanine nucleotide exchange factor 4 (EPAC2) (AID 1645884).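 Note: nucleotide exchange releases bodipy-GDP from Rap1 and this lowers its fluorescence; nearly all actives have a fitted effect of over 65% in size.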 Note: potency is the fitted concentration of half-maximal effect.
Assay [4] shares this target. The experiment in a line: Confirmatory qHTS for antagonist of cAMP-regulated guanine nucleotide exchange factor 4 (EPAC2) (AID 1645885). Note: nearly all actives have a fitted effect of over 25% in size. Note: potency is the fitted concentration of half-maximal effect.
Assay [5] addresses Rap guanine nucleotide exchange factor 3 (Homo sapiens) (UniProt O95398). The experiment in a line: Counterscreen qHTS for antagonist of cAMP-regulated guanine nucleotide exchange factor 3 (EPAC1) (AID 1645888). For activity change, negative = inhibition: % of control where 0% means no effect. Note: potency is the fitted concentration of half-maximal effect. An outline of the steps: (§1)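 Measured: fluorescence of BODIPY-GDP bound to Rap1B, which falls as exchange proceeds. Conditions include 50 uM competing GDP, 5 and 30 min reads, and a later cAMP challenge for antagonist detection.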
A general note: Counterscreens check selectivity or assay interference.

Assay [6] concerns the target Lysosomal acid glucosylceramidase (Homo sapiens) (UniProt P04062). The experiment in a line: Glucocerebrosidase-p2 (AID 348; in the data active = potency below about 10 µM; note: potency is the fitted concentration of half-maximal effect). To be noted: purified GBA, blue fluorogenic substrate, 40 min. An outline of the steps:
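Normal human glucocerebrosidase (0.2 nM) with blue fluorogenic substrate (80 uM final) in citrate/phosphate pH 5.9 with 10mM sodium taurocholate, 0.01% tween-20; 40 min RT, NaOH/glycine stop; fluorescence Ex 365/Em 440; AC50 from a titration from 0.6 nM upwards.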

The nature of assay [7]: AP1 Signaling Pathway (AID 357; active = well fitted curve in either direction with a large enough effect, not every such curve was filed as active; note: % is set by controls: 0 for no effect and ±100 for the full control effect). The settings on record: ME-180 AP-1-bla reporter, EGF-induced, beta-lactamase ratio, 5 h; at 7.69 µM (top of the series) unless noted. An outline of the steps:
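ME-180 cells with beta-lactamase reporter under AP-1 response element, stimulated with EC50 EGF; compounds tested in titration series, 5 h at 37 °C. CCF4 substrate added 2.5 h at room temperature; 460/530 nm emission ratio gave %activity and AC50.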

The nature of assay [8]: NFAT Signaling Pathway (AID 444; active = well fitted curve in either direction with a large enough effect, not every such curve was filed as active;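 note: carbachol stimulus at about its EC50 of 1 µM final; % is set by controls: 0 for no effect and ±100 for the full control effect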). To be noted: Jurkat NFAT-bla M1, carbachol, beta-lactamase ratio, 5 h; at 7.69 µM (top of the series) unless noted. An outline of the steps: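 Jurkat cells carrying an NFAT-driven β-lactamase reporter and co-transfected muscarinic M1 receptor were treated with compound plus carbachol (1 uM final, an EC50 level) for 5 h at 37 °C. CCF4 loading followed for 1 h at RT; 460/530 nm ratio gave %activity.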

The nature of assay [9]: Stat Signaling Pathway (AID 446; active = well fitted curve in either direction with a large enough effect, not every such curve was filed as active;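 note: ME-180 cervical cancer cells given 40 pM IL-6 alongside compound; SIE-controlled beta-lactamase reporter measured as 460/530 nm FRET emission ratio; % is set by controls: 0 for no effect and ±100 for the full control effect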). In outline:
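Compound effects on IL-6-induced STAT reporter activity were measured in ME-180 cells. After overnight culture, cells were co-treated with 40 pM IL-6 for 5 hrs before beta-lactamase substrate loading at room temperature.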

For assay [10], the target named is Glucocorticoid receptor (Homo sapiens) (UniProt P04150). The experiment in a line: GR-EFC Redistribution (AID 451; calls by dose curve; note: potency is the fitted concentration of half-maximal effect). The settings on record: CHO-K1 GR-EFC translocation, beta-gal luminescence, 2 h. An outline of the steps: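 CHO-K1 cells stably expressing nuclear-localized β-gal enzyme acceptor and GR fused C-terminally to the enzyme donor fragment; ligand-driven nuclear translocation restores β-gal by complementation. Compounds titrated up to 46 uM final, 2 h at 37 °C; luminescence read.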

In assay [11] the target is Mitogen-activated protein kinase 10 (Mus musculus) (UniProt Q61831). The experiment in a line: JNK3 AlphaScreen Assay (AID 530; active = well fitted curve in either direction with a large enough effect, not every such curve was filed as active;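 note: kinase came from lysate of stimulated human HepG2 cells; signal reports phosphorylation of biotinylated GST-cJun 1-79 at Ser73 with 10 µM ATP; % is set by controls: 0 for no effect and ±100 for the full control effect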). An outline of the steps:
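Biotinylated GST-cJun(1-79) served as substrate for JNK3 in HepG2 lysates stimulated with IL-1beta and TNF-alpha. ATP was 10 uM final, pH 7.6. Ser73 phosphorylation was quantified by AlphaScreen (680 nm excitation).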

The target in assay [12] is 3',5'-cyclic-AMP phosphodiesterase 4B (Homo sapiens) (UniProt Q07343). The experiment in a line: qHTS Assay for Inhibitors of PDE-IV (AID 607; active = well fitted activation curve with a large enough effect in the main read-out, with a control signal flat, not every such curve was filed as active; note: % of control where 0% means no effect). An outline of the steps:
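ACTOne HEK293 cells carry a modified cAMP-gated CNG channel and express endogenous PDE4; plated 1000 cells/well, compounds up to 22.9 uM final. Membrane-potential dye fluorescence (ex 535/em 590) was read; parental cells received 10 uM forskolin + 100 uM RO 20-1724.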

Assay [13] addresses Cytochrome P450 3A4 (Homo sapiens) (UniProt P08684). The experiment in a line: qHTS Assay for Inhibitors and Substrates of Cytochrome P450 3A4 (AID 884). Note: potency is the fitted concentration of half-maximal effect; nearly all actives have a fitted effect of over 50% in size. In outline: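 Luminescent readout of luciferin produced by CYP3A4 (20 nM) dealkylation of Luciferin-PPXE, 25 uM (its KM). NADPH-driven reaction ran 60 min at RT after 10 min compound preincubation; data scaled to 57 uM ketoconazole as 100% inhibition.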

For assay [14] the target is unchanged. The experiment in a line: qHTS Assay for Activators of Cytochrome P450 3A4 (AID 885). Note: nearly all actives have a fitted effect of over 65% in size. In outline: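 CYP3A4 activity: Luciferin-PPXE O-dealkylation, 25uM substrate, 200mM KPO4, RT throughout. Read-out is luciferase luminescence; higher values reflect activation.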
A short description of assay [15]: qHTS Assay for Identification of Small Molecule Agonists for Hypoxia Response Element Signaling Pathway (AID 914; active = well fitted activation curve with a large enough effect in the signal ratio, with a control signal flat, not every such curve was filed as active; the % refers to the signal ratio; note: % of control where 0% means no effect). To be noted: ME-180 (cervical carcinoma) HRE-bla reporter, beta-lactamase ratio, CoCl2, 17 h; activation: stronger effect = higher value. In outline: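 qHTS titration; ME-180 HRE-bla cells; EC50 CoCl2 co-treatment, 17 h at 37 degrees Celsius; CCF4 dye, ex 405nm, em 460nm and 530nm; %Activity from ratio; AC50.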

In assay [16] the target is Rap guanine nucleotide exchange factor 3 (Homo sapiens) (UniProt O95398). The experiment in a line: Counterscreen qHTS for agonist of cAMP-regulated guanine nucleotide exchange factor 3 (EPAC1) (AID 1645889). For activation: % of control where 0% means no effect. Note: nearly all actives have a fitted effect of over 40% in size. Note: potency is the fitted concentration of half-maximal effect. An outline of the steps: as §1
Sequence of Rap guanine nucleotide exchange factor 3 (Homo sapiens) (O95398 whole entry, looked up): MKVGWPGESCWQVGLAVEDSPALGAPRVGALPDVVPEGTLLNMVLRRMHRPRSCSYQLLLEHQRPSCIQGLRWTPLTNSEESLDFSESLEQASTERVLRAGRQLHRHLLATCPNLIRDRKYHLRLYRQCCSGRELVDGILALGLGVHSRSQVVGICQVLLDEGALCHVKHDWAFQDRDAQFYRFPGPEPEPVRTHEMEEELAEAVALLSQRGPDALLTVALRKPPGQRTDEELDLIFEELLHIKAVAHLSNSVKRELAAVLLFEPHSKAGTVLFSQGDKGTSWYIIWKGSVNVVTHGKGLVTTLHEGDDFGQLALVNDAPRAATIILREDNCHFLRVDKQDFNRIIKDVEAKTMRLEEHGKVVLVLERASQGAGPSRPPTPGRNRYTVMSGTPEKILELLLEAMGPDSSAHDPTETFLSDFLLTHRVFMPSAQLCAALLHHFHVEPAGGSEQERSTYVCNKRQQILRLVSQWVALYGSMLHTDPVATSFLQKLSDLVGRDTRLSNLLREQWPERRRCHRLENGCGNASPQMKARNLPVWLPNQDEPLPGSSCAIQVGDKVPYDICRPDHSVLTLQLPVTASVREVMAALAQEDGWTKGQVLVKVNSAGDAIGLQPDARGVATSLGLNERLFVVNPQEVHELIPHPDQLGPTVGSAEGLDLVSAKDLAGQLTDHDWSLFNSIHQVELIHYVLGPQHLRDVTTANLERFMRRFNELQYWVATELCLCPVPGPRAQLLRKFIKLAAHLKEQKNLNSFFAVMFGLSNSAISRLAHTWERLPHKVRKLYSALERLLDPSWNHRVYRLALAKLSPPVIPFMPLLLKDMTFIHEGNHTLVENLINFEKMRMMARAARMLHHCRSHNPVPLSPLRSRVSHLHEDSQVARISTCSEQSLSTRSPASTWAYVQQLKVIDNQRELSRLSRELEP

Sequence of Tumor susceptibility gene 101 protein (Homo sapiens) (Q99816 whole entry, looked up, the tested form may be a part): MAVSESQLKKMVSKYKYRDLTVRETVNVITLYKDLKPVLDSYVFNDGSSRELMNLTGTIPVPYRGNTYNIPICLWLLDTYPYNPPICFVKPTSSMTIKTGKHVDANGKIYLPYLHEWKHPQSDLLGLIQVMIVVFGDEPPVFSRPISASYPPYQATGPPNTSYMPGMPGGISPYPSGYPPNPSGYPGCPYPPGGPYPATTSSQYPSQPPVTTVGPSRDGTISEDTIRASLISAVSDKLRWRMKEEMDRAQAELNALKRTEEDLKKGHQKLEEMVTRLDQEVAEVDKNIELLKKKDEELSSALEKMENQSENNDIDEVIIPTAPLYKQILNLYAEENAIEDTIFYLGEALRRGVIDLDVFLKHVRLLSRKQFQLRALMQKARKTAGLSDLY
Sequence of Rap guanine nucleotide exchange factor 4 (Homo sapiens) (Q8WZA2 whole entry, looked up): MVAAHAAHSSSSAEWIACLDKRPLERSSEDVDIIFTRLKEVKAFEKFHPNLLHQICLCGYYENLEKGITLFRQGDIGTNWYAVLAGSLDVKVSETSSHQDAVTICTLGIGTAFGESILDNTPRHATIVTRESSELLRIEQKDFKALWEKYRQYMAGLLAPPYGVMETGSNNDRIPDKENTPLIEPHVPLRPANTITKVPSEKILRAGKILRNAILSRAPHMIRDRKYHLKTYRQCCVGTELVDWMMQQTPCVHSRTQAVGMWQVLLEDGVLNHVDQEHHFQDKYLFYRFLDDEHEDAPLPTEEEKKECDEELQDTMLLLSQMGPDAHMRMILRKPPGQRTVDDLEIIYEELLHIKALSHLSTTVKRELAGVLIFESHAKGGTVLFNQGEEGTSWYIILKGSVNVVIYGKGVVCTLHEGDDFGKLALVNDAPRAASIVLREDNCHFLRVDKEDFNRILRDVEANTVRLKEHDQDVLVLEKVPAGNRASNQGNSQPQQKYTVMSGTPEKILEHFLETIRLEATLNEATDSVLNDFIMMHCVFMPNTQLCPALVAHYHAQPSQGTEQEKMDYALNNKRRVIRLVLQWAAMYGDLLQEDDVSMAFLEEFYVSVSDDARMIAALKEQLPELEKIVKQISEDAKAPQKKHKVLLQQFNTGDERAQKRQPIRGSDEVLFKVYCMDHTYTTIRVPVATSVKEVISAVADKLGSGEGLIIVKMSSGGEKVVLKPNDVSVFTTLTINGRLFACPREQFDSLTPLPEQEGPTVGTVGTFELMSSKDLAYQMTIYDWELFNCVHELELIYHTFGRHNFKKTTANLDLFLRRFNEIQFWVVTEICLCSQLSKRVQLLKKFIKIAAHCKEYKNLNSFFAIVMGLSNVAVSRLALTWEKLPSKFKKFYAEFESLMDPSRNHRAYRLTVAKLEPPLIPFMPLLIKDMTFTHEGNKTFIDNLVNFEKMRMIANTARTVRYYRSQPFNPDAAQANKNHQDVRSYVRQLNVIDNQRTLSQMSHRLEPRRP
Sequence of Cytochrome P450 3A4 (Homo sapiens) (P08684 whole entry, looked up): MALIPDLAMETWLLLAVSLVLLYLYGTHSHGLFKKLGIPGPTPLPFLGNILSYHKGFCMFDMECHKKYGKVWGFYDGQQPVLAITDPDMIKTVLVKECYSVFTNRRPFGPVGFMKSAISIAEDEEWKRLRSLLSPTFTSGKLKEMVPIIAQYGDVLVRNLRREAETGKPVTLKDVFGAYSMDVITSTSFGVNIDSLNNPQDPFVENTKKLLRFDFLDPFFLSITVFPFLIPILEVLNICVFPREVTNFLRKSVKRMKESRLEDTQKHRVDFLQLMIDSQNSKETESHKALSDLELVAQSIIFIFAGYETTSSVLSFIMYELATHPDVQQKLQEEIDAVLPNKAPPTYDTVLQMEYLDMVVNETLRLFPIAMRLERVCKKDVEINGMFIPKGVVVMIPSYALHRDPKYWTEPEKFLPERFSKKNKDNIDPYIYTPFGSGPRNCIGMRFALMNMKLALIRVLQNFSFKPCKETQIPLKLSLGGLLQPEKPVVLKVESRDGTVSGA
Sequence of Lysosomal acid glucosylceramidase (Homo sapiens) (P04062 whole entry, looked up): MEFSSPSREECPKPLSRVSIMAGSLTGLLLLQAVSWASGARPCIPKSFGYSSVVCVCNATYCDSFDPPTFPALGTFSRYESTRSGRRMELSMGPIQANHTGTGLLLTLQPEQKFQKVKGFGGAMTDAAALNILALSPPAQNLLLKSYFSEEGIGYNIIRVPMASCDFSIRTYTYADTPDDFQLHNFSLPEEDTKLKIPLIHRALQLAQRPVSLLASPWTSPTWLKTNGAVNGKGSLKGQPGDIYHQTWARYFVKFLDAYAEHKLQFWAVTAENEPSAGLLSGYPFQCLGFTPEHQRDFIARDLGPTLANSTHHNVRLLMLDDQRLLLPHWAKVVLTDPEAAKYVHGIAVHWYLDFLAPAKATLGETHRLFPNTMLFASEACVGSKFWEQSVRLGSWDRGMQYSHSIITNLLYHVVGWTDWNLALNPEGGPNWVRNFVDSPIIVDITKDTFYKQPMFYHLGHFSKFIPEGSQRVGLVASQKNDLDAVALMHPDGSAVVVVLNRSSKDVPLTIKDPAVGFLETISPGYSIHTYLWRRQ
Sequence of 3',5'-cyclic-AMP phosphodiesterase 4B (Homo sapiens) (Q07343 whole entry, looked up): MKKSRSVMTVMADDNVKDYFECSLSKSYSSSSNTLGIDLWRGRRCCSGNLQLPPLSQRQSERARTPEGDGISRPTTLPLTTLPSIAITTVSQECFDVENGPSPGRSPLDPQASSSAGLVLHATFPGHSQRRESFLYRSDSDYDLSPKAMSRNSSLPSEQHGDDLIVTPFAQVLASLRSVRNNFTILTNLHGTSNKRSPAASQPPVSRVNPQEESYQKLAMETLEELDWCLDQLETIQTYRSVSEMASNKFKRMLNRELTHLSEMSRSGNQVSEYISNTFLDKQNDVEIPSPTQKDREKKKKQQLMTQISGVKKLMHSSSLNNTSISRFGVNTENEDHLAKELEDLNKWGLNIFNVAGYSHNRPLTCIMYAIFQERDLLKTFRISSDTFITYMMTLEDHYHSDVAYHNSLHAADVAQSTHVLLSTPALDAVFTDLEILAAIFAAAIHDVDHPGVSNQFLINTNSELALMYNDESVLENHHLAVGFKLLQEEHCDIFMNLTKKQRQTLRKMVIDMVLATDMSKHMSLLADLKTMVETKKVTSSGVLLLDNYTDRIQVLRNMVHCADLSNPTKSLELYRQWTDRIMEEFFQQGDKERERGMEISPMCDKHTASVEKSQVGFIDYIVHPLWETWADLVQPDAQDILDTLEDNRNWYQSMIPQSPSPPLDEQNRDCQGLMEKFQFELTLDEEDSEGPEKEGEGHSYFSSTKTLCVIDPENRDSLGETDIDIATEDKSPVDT
Sequence of Glucocorticoid receptor (Homo sapiens) (P04150 whole entry, looked up, the tested form may be a part): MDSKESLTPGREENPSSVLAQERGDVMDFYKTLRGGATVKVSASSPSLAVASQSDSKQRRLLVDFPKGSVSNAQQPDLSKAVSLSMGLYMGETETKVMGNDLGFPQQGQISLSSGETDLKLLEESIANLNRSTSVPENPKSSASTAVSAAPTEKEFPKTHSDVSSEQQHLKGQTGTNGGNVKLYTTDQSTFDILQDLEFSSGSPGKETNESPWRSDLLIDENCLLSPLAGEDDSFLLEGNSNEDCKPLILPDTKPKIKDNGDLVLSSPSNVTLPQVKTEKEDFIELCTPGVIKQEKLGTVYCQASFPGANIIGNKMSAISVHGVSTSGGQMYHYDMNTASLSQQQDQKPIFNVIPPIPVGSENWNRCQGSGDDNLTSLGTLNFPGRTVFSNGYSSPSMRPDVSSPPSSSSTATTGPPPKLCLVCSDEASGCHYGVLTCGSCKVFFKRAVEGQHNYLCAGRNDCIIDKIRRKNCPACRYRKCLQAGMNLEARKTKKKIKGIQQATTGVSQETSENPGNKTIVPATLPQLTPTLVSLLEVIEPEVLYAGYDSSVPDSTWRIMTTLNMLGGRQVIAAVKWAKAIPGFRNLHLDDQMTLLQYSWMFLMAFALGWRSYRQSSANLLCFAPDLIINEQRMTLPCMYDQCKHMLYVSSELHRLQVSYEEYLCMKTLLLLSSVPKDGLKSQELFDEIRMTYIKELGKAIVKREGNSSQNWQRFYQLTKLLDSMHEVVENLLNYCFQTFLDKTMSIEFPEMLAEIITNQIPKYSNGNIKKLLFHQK

Take `CCN(CC)c1ccc2cc(S(=O)(=O)c3ccc(Cl)cc3)c(=O)oc2c1`: the figures for the Potency in assay [1], in [3] and in assay [4] were 18.3 µM (active), 100 µM (active) and 42.6 µM (active), respectively. The Potency entry in assay [2] and in [5] was “inactive” in each case.

As to `COc1ccccc1NC(=O)/C(C#N)=C/c1cc([N+](=O)[O-])ccc1N1CCCC1`, the Potency in [1] was 14.6 µM (active); in assay [3] it was 112 µM (active); in assay [4] it was 75.7 µM (active). Further, the Potency entry in assay [2] and in assay [5] was “inactive” each time.

Consider `O=C(C(=Cc1ccc(O)cc1)c1ccccc1)c1ccccc1`, for which the Potency result in assay [2], in [3] and in assay [5] was “inactive” in each case.

Regarding `Cc1ccccc1C(=O)O/N=C(\c1ccccc1)c1ccccn1`, in [2], the Potency entry was “inactive”. Moreover, the activation in assay [3] was 8.13% [at 17.1 µM, percent relative to cAMP agonist control]. Besides, in assay [5], the activity change, negative = inhibition is 3.56% [at 30.8 µM].

As to `O=C1CSC(c2ccc(Cl)c(Cl)c2)N1c1nccs1` (stereo not drawn), the Potency result in [2], in [3] and in [5] was “inactive” in each case.

In the case of `COc1ccc(Oc2ncc3nc(C)c(=O)n(Cc4cccs4)c3n2)cc1`, the Potency was greater than 11.4 µM in assay [6], greater than 46 µM in assay [10] and 3.16 µM (active) in assay [13]. The activity change, negative = inhibition in assay [7] was 4.45%; in assay [8] it was -5.89%. In addition, the compound was called inactive in assay [9] and in assay [14]. Further, the Potency entry in assay [11] and in assay [12] was “inactive” throughout. The activation in assay [15] is -21.2%.

For the compound `CC(C)CCN1C(=O)c2cccc3c(N)ccc(c23)C1=O`, the Potency was 16.3 µM (active) in assay [1] and 12.6 µM (active) in [16]. Also, the Potency result in assay [2] and in assay [4] was “inactive” in each case. Besides, the activity change, negative = inhibition in assay [5] is 154% [at 30.8 µM].

Consider `O=C1C=C(c2c(O)ccc3ccccc23)c2ccccc2C1=O`, for which the Potency in assay [2] is 67.5 µM (active); in assay [4] it was 47.8 µM (active); in assay [16] it was 35.5 µM (active). In [5], the Potency entry is “inactive”.

In the case of `CC1CC1c1ccc(/C=C(\C#N)C(=O)Nc2cc(Cl)ccc2Cl)o1` (stereo not drawn), the Potency result in assay [2], in [4], in assay [5] and in [16] was “inactive” in each case.

As for `CC(C)CC1=NN2C(=N)/C(=C\c3coc4ccccc4c3=O)C(=O)N=C2S1`, the Potency entry in [2] and in [4] was “inactive” in each case. Also, in [5], the activity change, negative = inhibition is 51.1% [at 30.8 µM]. The Potency in [16] was 12.6 µM (active).

For the compound `O=C1CC2(CCN(S(=O)(=O)c3ccccc3F)CC2)Oc2ccccc21`, the Potency result in assay [2], in assay [4] and in [5] was “inactive” throughout. Moreover, the Potency in assay [16] was 10 µM (active).

As for `CC1=CC2=NC(=O)/C(=C/c3coc4ccccc4c3=O)C(=N)N2O1`, the Potency entry in assay [2] and in assay [5] was “inactive” each time. Besides, the Potency in assay [4] was 75.7 µM (active); in assay [16], 39.8 µM (active).

Turning to `CCN1CCc2c(sc(NC(=O)Nc3ccc(Cl)c(Cl)c3)c2C(N)=O)C1`, the Potency entry in assay [2] was “inactive”. For the same compound, the Potency in assay [4] was 84.9 µM (active); in [5], 100 µM (active); in assay [16], 112 µM (active).
